# Bioassay records deposited in PubChem BioAssay by National Center for Advancing Translational Sciences (NCATS).
# Giardia FBPA inh = Giardia lamblia aldolase inhibition; A8B2U2; purified Giardia FBPA; Potency, µM (doses to about 59.6 µM), inactives show top-dose activity, negative = inhibition, hits mostly inhibitors; actives 0.71% (n = 290,000); AID 2451; further: potency means the concentration at half of the fitted maximal effect; on the % scale 0 is the no-effect control and ±100 the full control effect; nearly all actives have a fitted effect of over 55% in size
#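 40 nM FBPA preincubated 10 min at RT with compound (up to 57.5 uM final), then substrate plus GAPDH/TPI/NAD/arsenate coupling and diaphorase/resazurin added. Fluorescence read after 20 min at RT, 525/598 nm.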
# LmPK inh = blocks Leishmania mexicana pyruvate kinase activity | Q27686 | purified LmPK, Kinase-Glo ATP luminescence, 1 h | Potency, µM (doses to about 57.5 µM), inactives show at the top dose activity change, negative = inhibition, usual class: inhibitors | actives 0.37% (n = 290,000); further: potency means the concentration at half of the fitted maximal effect; on the % scale 0 is the no-effect control and ±100 the full control effect
# Target sequence (Q27686 whole entry, looked up): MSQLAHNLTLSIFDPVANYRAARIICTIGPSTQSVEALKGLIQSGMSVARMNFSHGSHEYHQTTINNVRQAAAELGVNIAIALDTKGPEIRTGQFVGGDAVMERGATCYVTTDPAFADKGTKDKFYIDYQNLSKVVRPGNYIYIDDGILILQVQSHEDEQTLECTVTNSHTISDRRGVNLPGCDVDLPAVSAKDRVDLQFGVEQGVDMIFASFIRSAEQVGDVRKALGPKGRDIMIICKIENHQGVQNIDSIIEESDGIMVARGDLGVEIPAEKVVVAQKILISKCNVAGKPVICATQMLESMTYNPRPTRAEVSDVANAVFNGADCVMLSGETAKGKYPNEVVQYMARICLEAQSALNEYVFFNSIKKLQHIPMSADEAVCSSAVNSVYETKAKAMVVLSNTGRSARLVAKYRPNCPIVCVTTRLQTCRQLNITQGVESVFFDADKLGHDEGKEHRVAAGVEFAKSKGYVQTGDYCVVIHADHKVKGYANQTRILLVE
#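 In 50 mM imidazole pH 7.2 with 7 mM MgCl2, LmPK (0.1 nM) turned over PEP (0.5 mM) and ADP (0.1 mM) for 1 h at room temperature. Luciferase read-out of ATP.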
# Sm TGR inh = inhibitors of Schistosoma mansoni thioredoxin glutathione reductase | Potency, µM (series often up to 114 µM), inactives show at the highest dose activity change, negative = inhibition, most hits filed as inhibitors | AID 485364 | purified TGR, DTNB reduction, TNB absorbance 405 nm | Q962Y6 | actives 3% (n = 360,000); further: potency means the concentration at half of the fitted maximal effect; on the % scale 0 is the no-effect control and ±100 the full control effect; nearly all actives have a fitted effect of over 60% in size
#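 First, TGR (20 nM dispensed) and NADPH were mixed with compound. Second, a 15 min room-temperature incubation followed. Third, further NADPH and then DTNB were added to start the reaction. Finally, TNB absorbance was monitored kinetically.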
# Cycloheximide cs = counter-screen hit for Shiga toxin inhibitors, cycloheximide | cell reporter, cycloheximide protein synthesis inhibition counterscreen | max response, % | actives 12% (n = 300,000); in the data active means max response mostly above about 13%, no sharp cut-off; inactive means mostly below about 14%; further: read at 38.3 µM for the half of the compounds with a filed dose; 0% is about no effect
# TbPYK inhibitor = inhibitors of Trypanosoma brucei pyruvate kinase. actives 0.12% (n = 410,000). Q57TT1. Potency, µM (series often up to 76.8 µM), without a hit: at the highest dose activity, negative = inhibition, usual class: inhibitors. TbPYK enzyme, Kinase-Glo Plus ATP luminescence, 45 min. AID 624173; further: potency means the concentration at half of the fitted maximal effect; on the % scale 0 is the no-effect control and ±100 the full control effect; nearly all actives have a fitted effect of over 50% in size
#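 Screened from lowest to highest concentration, compounds were pinned into TbPYK/substrate mixtures, and ADP (130 uM final) was added. Plates sat at room temperature for 45 min prior to Kinase-Glo Plus detection by luminescence.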
# Shiga inhibitor = inhibitors of Shiga toxin in Vero cells; inhibition, % at 38.7 µM; actives 9.2% (n = 290,000); Vero cells, Shiga toxin protein synthesis inhibition reporter; in the data active means inhibition mostly above about 28%, no sharp cut-off; inactive means mostly below about 43%; further: 0% is about no effect
# Starred values were filed as active, the others as inactive; ? = inconclusive; nt = no result given; [ ] = remark or other dose. The sample as a whole holds a higher share of hits than the screen did. Unless noted, the call rests on the fitted dose curve; in most records, active means well fitted curve in the direction sought with a large enough effect; inconclusive means small, poorly fitted or top-dose-only effect, or another doubt; inactive means no such curve, though single readings can be large; an effect the other way counts as inactive or inconclusive.
SMILES,Giardia FBPA inh,LmPK inh,Sm TGR inh,Cycloheximide cs,TbPYK inhibitor,Shiga inhibitor
Cc1ccc(NC(=O)c2ccc(Cl)c(N3C(=O)C=CC3=O)c2)cc1,-29%,10%,0.56µM*,57*,?,81*
CCOc1ccc(OC(=O)c2cn(-c3ccc(C)cc3)c(=O)c3ccccc23)cc1,nt,nt,?,nt,-3%,nt
Cc1cc(C(=O)CSc2nnnn2-c2ccccc2)c(C)n1CC1CCCO1 (stereo not drawn),-2%,1%,-14%,58*,-4%,49*
CN(C)c1ncc2nc(-c3ccc(Cl)cc3)c(=O)n(C)c2n1,7%,nt,nt,nt,nt,nt
Cc1ccc(C(=O)C(C(=O)/C=C/c2ccccc2)=C2SCCCS2)cc1,1%,5%,-9%,20*,-17%,40
Cc1cc(N2CCC(C)CC2)nc2ccc(N3C(=O)CCC3=O)cc12,-13%,7%,1%,18*,-1%,14
CC(C)(C)c1ccc(O)c(N=Cc2c(O)ccc3ccccc23)c1,-2%,1%,-22%,4,-13%,9
S=C(NCc1ccco1)Nc1ccc(Oc2ccc(Cl)cc2)cc1,0%,-2%,-12%,1,-2%,-2
COc1ccc(OCc2cc(C(=O)NC(C)Cc3ccccn3)no2)c(Cl)c1 (stereo not drawn),nt,4%,0%,35*,-2%,37*
O=C(CNC(=S)N(Cc1ccccc1)Cc1ccccc1F)NCCc1ccc(Cl)cc1,-9%,1%,1%,3,-1%,0
C=CCn1c(SCC(=O)NCc2ccc3c(c2)OCO3)nnc1-c1cccnc1,-2%,-5%,-1%,7,3%,4
Brc1ccc(-c2cnc(-c3cccs3)o2)cc1,-4%,-5%,-17%,36*,9%,92*
CCCCOc1ccc(CSc2n[nH]c(C)n2)cc1,-5%,-2%,-25%,33*,-12%,93*
O=C(NCCc1ccccc1)c1ccc2c(c1)N(Cc1ccccc1)C(=O)c1ccccc1S2=O (stereo not drawn),nt,nt,3%,nt,-5%,nt
CCCn1nnnc1SCC(=O)c1ccc2c(c1)OCCO2,-1%,-2%,?,36*,-4%,74*
Cc1ccn2c(C(C)O)nnc2c1 (stereo not drawn),nt,nt,nt,nt,0%,nt
CC1(C)CC(=O)c2c(S(C)(=O)=O)sc(Br)c2C1,6%,6%,16µM*,11,-3%,2
COc1ccc(/C(C)=N\NC(=O)c2ccc3c(c2)OCO3)cc1OC,4%,0%,14%,39*,nt,49
O=C(Nc1ccc(N2CCOCC2)c(Cl)c1)c1ccc(Br)o1,?,-8%,0%,79*,-6%,110*
O=S(=O)(c1ccc(-c2cc(C(F)(F)F)on2)s1)N1CCN(c2ccc(F)cc2)CC1,nt,nt,-6%,nt,1%,nt
O=C(Nc1cccc(-c2nc3ccccc3[nH]2)c1)c1c(F)cccc1F,nt,nt,-4%,nt,0%,nt
COc1ccccc1-c1ccc(/C=C2/C=C(CC(C)C)OC2=O)o1,-9%,1%,35µM*,5,-11%,24
COc1ccc(C(C)(NC(C)=O)c2nc(-c3cccc4cccnc34)cs2)cc1 (stereo not drawn),nt,nt,nt,nt,-6%,nt
Cc1ccc(Nc2nc(C3CC3)cs2)cc1,2%,-7%,0%,33*,nt,52*
COCCSc1nc2c([nH]c3ccccc32)c(=O)n1-c1ccc(OC)c(OC)c1,nt,nt,-3%,nt,1%,nt
SMILES,Giardia FBPA inh,LmPK inh,Sm TGR inh,Cycloheximide cs,TbPYK inhibitor,Shiga inhibitor
COc1ccc(NC(=O)CN(c2cc(C)cc(C)c2)S(=O)(=O)c2c(C)noc2C)cc1Cl,nt,nt,2%,nt,-1%,nt
COC(=O)c1ccc2c(c1)C(=O)/C(=C/c1ccc(C)cc1)O2,-1%,3%,4%,9,3%,30
Nc1ccc(Nc2nc(-c3cc4ccccc4oc3=O)cs2)cc1,-4%,-8%,1%[57.1 µM],43*,-2%,116*
COC(=O)c1ccn(CC(=O)NC2CCCCC2)n1,nt,-6%,-4%,-4,-5%,-7
FC(F)(F)C(F)(F)C(F)(F)C(F)(F)C(F)(F)C(F)(F)C(F)(F)C(F)(F)Br,nt,nt,nt,nt,-3%,nt
O=C(Nc1ccc2c(c1)CCC2)Nc1ccccc1Cl,-8%,-8%,-2%,57*,-9%,155*
CCN(CC)CCCNC(=O)CCn1nc(-c2ccccc2)ccc1=O,3%,5%,-26%,1,-2%,2
Cc1nc2ccc(S(=O)(=O)Nc3cccc(-c4nc5cccnc5s4)c3)cc2s1,16%,5%,5%,7,3%,16
COc1ccc(C(=O)O)cc1NC(=S)NC(=O)CSc1ccc(Cl)cc1,-7%,6%,?,-2,-7%,-17
Cc1cc(NC(=O)COc2ccccc2)cc(-c2nc3ccccc3o2)c1O,nt,nt,-11%,nt,3%,nt
CCOc1ccc(OCc2ccc(C(=O)Nc3cccnc3)o2)cc1,nt,3%,-28%,31*,-6%,158*
O=C(N/N=C/c1cn(-c2ccccc2)nc1-c1cccs1)c1ccncc1,0%,0%,5%,32*,-3%,50*
CCOc1ccc(-c2cn(-c3ccccc3OC)c(=S)[nH]2)cc1,6%,4%,8%,18*,-21%,52*
CCCC(=O)Nc1nc(-c2ccc(Cl)s2)cs1,-2%,-2%,3%,38*,-1%,28
Cc1ccc(NC(=O)c2cc(F)c(F)cc2Cl)nc1,2%,3%,15%,58*,1%,49*
CCOc1cccc(/C=C(/C#N)c2nc3ccccc3[nH]2)c1OCC(=O)O,-12%,3%,0%,22*,-9%,nt
Cc1ccc2c(C)c(C(=O)N3CCN(C4CCS(=O)(=O)C4)CC3)oc2c1C (stereo not drawn),nt,-7%,-16%,18*,-8%,-13
CCN1CCN(C(=O)c2cnn(-c3cccc(C)c3)c2C2CCN(C(=O)OC(C)(C)C)CC2)CC1,nt,nt,4%,nt,2%[15.4 µM],nt
Cc1cc(C)c(NC(=O)C(C)n2nc(-c3ccc(C)c(C)c3)ccc2=O)c(C)c1 (stereo not drawn),nt,nt,1%,nt,0%,nt
CC1=NN(C(N)=S)C(=O)C1N=Nc1ccc(Br)cc1 (stereo not drawn),?,6%,-8%,39*,-5%,53
COc1ccccc1N=Cc1nc(-c2ccccc2)oc1OC(C)=O,-19%,-13%,?,8,-2%,11
COc1cc(OC)c(C(=O)N(Cc2ccco2)Cc2cccs2)cc1OC,nt,nt,nt,-5,nt,-5
Cc1ccc(S(=O)(=O)Nc2ccc3c(c2)CCCN3C(=O)c2cccs2)cc1,nt,nt,-2%,nt,-3%,nt
